Measured values as given in the supplement of paper PMC9694430.

How the values were obtained:
Test in all cases: thermal shift delta Tm vs DMSO control; higher = stronger stabilization (binding)
Details in all cases: 12.5 µM; protein concentration 2 µM
LOC_OS04G57630-cb004 = tested on: LOC_OS04G57630-cb004
In short: (§1)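 Heating from 25°C to 95°C at 0.05°C/s, fluorescence was recorded for 19.5 μl wells of 2 μM E. coli-expressed, purified rice kinase domain in 100 mM potassium phosphate pH 7.5, 150 mM NaCl, 10% glycerol and 5 × SYPRO Orange with compound in DMSO. Boltzmann fits gave melting temperatures for this differential scanning fluorimetry assay. The shift reported is the mean of three replicates against the DMSO-only protein.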

LOC_OS05G07850-cb002 = tested on: LOC_OS05G07850-cb002
In short: as §1

LOC_OS05G16824-cb004 = tested on: LOC_OS05G16824-cb004
In short: as §1

LOC_OS05G28520-cb001 = tested on: LOC_OS05G28520-cb001
In short: as §1

LOC_OS05G30820-cb001 = tested on: LOC_OS05G30820-cb001
In short: as §1

LOC_OS05G43570-cb004 = tested on: LOC_OS05G43570-cb004
In short: as §1

LOC_OS06G16330-cb003 = tested on: LOC_OS06G16330-cb003
In short: as §1

LOC_OS06G22820-cb001 = tested on: T1, LOC_OS06G22820-cb001
T1 sequence (whole entry): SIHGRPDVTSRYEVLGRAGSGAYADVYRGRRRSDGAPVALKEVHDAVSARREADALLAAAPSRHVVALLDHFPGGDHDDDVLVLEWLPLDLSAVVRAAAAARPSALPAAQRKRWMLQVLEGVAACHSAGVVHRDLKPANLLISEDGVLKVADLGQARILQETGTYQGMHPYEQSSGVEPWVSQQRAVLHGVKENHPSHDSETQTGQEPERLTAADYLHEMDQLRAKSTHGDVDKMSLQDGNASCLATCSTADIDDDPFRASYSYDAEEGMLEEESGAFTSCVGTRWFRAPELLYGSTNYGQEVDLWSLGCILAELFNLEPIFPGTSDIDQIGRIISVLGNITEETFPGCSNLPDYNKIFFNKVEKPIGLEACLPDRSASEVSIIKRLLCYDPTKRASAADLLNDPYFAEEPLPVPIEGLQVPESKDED
In short: as §1

LOC_OS07G06570-cb004 = tested on: LOC_OS07G06570-cb004
In short: as §1

LOC_OS07G07230-cb001 = tested on: LOC_OS07G07230-cb001
In short: as §1
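Further: purified Escherichia coli-expressed rice kinase domain construct.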

Sequence of LOC_OS06G16330-cb003 (as listed by the source): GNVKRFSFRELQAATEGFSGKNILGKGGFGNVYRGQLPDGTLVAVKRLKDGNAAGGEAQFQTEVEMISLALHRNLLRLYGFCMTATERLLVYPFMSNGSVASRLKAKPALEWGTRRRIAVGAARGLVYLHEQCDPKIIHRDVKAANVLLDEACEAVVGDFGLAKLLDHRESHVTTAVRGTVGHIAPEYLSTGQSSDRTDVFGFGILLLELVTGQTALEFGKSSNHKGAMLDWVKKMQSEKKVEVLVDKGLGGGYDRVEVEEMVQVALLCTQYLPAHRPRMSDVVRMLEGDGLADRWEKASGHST

Compound	thermal shift delta Tm (LOC_OS04G57630-cb004)	thermal shift delta Tm (LOC_OS05G07850-cb002)	thermal shift delta Tm (LOC_OS05G16824-cb004)	thermal shift delta Tm (LOC_OS05G28520-cb001)	thermal shift delta Tm (LOC_OS05G30820-cb001)	thermal shift delta Tm (LOC_OS05G43570-cb004)	thermal shift delta Tm (LOC_OS06G16330-cb003)	thermal shift delta Tm (LOC_OS06G22820-cb001)	thermal shift delta Tm (LOC_OS07G06570-cb004)	thermal shift delta Tm (LOC_OS07G07230-cb001)
Cc1cc2c(F)c(Oc3ncnn4cc(OC[C@@H](C)OC(=O)[C@H](C)N)c(C)c34)ccc2[nH]1	0.17 °C	2.83 °C	1.32 °C	0.65 °C	0.41 °C	0.24 °C	0.16 °C	0.5 °C	0.52 °C	0.42 °C
COCCOc1ccc2c(c1)ncn2-c1ccc2cccc(N3CCC(N)CC3)c2n1	6.59 °C	16.7 °C	12.6 °C	-0.07 °C	1.5 °C	0.49 °C	7.19 °C	0.77 °C	1.03 °C	0.19 °C
Cc1ccc(CNc2ncnc3ccc(-c4ccc(CO)o4)cc23)o1	2.38 °C	4.33 °C	-5.36 °C	-0.16 °C	0.29 °C	0.04 °C	2.56 °C	0.43 °C	1.5 °C	0.62 °C
O=C1NC(=O)/C(=C/c2ccc3nccc(-c4ccncc4)c3c2)S1	1.23 °C	8.62 °C	0.06 °C	0.11 °C	0.15 °C	0.36 °C	3.51 °C	0.22 °C	1.03 °C	0.79 °C
CC[C@@](C)(Nc1ccnc(-c2c[nH]c3ncccc23)n1)C(=O)NCC(F)(F)F [Decernotinib (VX-509)]	0.07 °C	9.28 °C	2.45 °C	0.87 °C	0.49 °C	0.57 °C	8.57 °C	0.47 °C	0.54 °C	0.24 °C
C[C@@H](Oc1cc(-c2cnn(C3CCNCC3)c2)cnc1N)c1c(Cl)ccc(F)c1Cl	3.33 °C	9.7 °C	4.65 °C	0.26 °C	0.39 °C	0.21 °C	10.8 °C	0.95 °C	0.69 °C	0.31 °C
O=C1NCCc2[nH]c(-c3ccncc3)cc21	0.34 °C	4.2 °C	-2.22 °C	0.25 °C	0.53 °C	0.46 °C	1.3 °C	0.55 °C	0.4 °C	0.42 °C
COC(=O)[C@]12CCC(C)(C)C[C@H]1[C@H]1C(=O)C=C3[C@@]4(C)C=C(C#N)C(=O)C(C)(C)[C@@H]4CC[C@@]3(C)[C@]1(C)CC2 [Bardoxolone Methyl]	-4.85 °C	-6.24 °C	-7.05 °C	-4.77 °C	0.07 °C	-2.54 °C	-3.91 °C	0.1 °C	0.47 °C	0.11 °C
CC(C)(C)NS(=O)(=O)c1cncc(-c2cc(F)c3nc(N)nn3c2)c1	0.3 °C	1.74 °C	0.61 °C	0.78 °C	0.53 °C	0.59 °C	0.88 °C	0.87 °C	1.73 °C	0.06 °C
CN1CCN(CCOc2cc(OC3CCOCC3)c3c(Nc4c(Cl)ccc5c4OCO5)ncnc3c2)CC1 [Saracatinib (AZD0530)]	0.78 °C	7.68 °C	3.59 °C	0.24 °C	0.41 °C	0.7 °C	7.52 °C	0.89 °C	1.29 °C	0.13 °C
Cc1cc(Nc2cc(CN3CCOCC3)c3nc(C)c(Cc4ccc(Cl)cc4F)n3n2)n[nH]1	1.33 °C	11.1 °C	6.97 °C	1.47 °C	1.14 °C	0.39 °C	9.97 °C	-0.03 °C	0.22 °C	-0.28 °C
C=CC(=O)Nc1cccc(C)c1Nc1ncc2cc(-c3c(Cl)c(OC)cc(OC)c3Cl)ccc2n1	0.51 °C	0.53 °C	-0.76 °C	0.18 °C	0.34 °C	0.48 °C	-5.85 °C	0.33 °C	0.84 °C	0.04 °C
CN1CCN(c2nc(C3=C(c4c[nH]c5ccccc45)C(=O)NC3=O)c3ccccc3n2)CC1 [Sotrastaurin]	-0.06 °C	5.2 °C	1.64 °C	0.09 °C	0.74 °C	1.24 °C	0.19 °C	0.49 °C	0.81 °C	-0.05 °C
O=C(Nc1ccc(OC(F)(F)F)cc1)c1sccc1NCc1ccnc2ccccc12	0.49 °C	2.25 °C	-0.83 °C	0.05 °C	0.65 °C	0.67 °C	0.61 °C	0.92 °C	0.2 °C	-0.46 °C
CCOc1cc2ncc(C#N)c(Nc3ccc(OCc4ccccn4)c(Cl)c3)c2cc1NC(=O)/C=C/CN(C)C [Neratinib (HKI-272)]	1.3 °C	2.1 °C	-0.55 °C	0.73 °C	0.56 °C	0.35 °C	0.45 °C	0.9 °C	1.96 °C	0.81 °C
c1cncc(CN2CCC(n3ncc4c(N5CCOCC5)nc(-c5ccc6[nH]ccc6c5)nc43)CC2)c1	0.55 °C	0.6 °C	-2.75 °C	0.6 °C	0.62 °C	-0.19 °C	-0.3 °C	0.42 °C	0.64 °C	0.16 °C
Cc1ccc(Nc2nccc(N(C)c3ccc4c(C)n(C)nc4c3)n2)cc1S(N)(=O)=O	0.96 °C	8.97 °C	4.72 °C	0.97 °C	0.39 °C	1.48 °C	3.83 °C	0.9 °C	1.14 °C	0.54 °C
N#Cc1ccc2ncnc(NCCc3ccccc3)c2c1 [Senexin A]	0.34 °C	4.61 °C	4.32 °C	0.11 °C	0.16 °C	0.23 °C	2.48 °C	0.4 °C	1.46 °C	0.54 °C
CN1c2ccccc2C(=O)Nc2cnc(Nc3ccc(N4CCC(O)CC4)cc3)nc21	2.68 °C	11.7 °C	3.76 °C	0.16 °C	1.15 °C	0.33 °C	8.37 °C	0.43 °C	0.89 °C	1.4 °C
Nc1[nH]nc2nnc(-c3c(-c4ccccc4)nn4ccccc34)cc12	0.25 °C	2.77 °C	2.12 °C	0.56 °C	0.84 °C	0.89 °C	1.11 °C	0.39 °C	0.46 °C	0.64 °C
